The values below come from paper PMC10668032, “Altered binding affinity of SIX1-Q177R correlates with enhanced WNT5A and WNT pathway effector expression in Wilms tumor”.

In all, about 33,000 sequences were measured (“e-score”: median about -0.053, highest 2% from about 0.38 on). Shown is part of a subset that was picked to be rich in the highest values.

The target in this experiment is T1, SIX1 homeodomain (reference allele) (human, UniProt Q15475 108-198).
T1 sequence: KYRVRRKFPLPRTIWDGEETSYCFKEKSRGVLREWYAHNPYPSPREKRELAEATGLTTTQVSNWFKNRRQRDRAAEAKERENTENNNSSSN
Nature of the experiment: universal protein binding microarray; Universal all-10-mer PBM (8x60K, AMADID 030236), 300 nM GST-tagged protein, Alexa Fluor 488 anti-GST; buffer, salt, pH and temperature not stated (as in Berger); high values mean tight binding. Conditions: protein: ivt; tags: N-terminal GST; dsDNA, one strand shown. The gist of the method: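 Binding was expressed as 8-mer E-scores calculated with the Universal PBM Analysis Suite. The GST-tagged homeodomains, made by in vitro transcription/translation, were applied in duplicate at 300 nM final concentration to universal 'all 10-mer' protein binding microarrays (8×60K format).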
In the case of GTAATATA, the binding signal was found to be 0.226 ± 0.0387 E-score.

For CTATCATC, the binding signal came out at 0.34 ± 0.0172 E-score.

Regarding GCCATATA, the binding signal amounted to 0.215 ± 0.0356 E-score.

Turning to GTATAGAA, the binding signal was found to be 0.215 ± 0.0496 E-score.

For the sequence CCGAAACC, the binding signal was found to be 0.185 ± 0.0211 E-score.

For ATCACCCC, the binding signal was determined as 0.302 ± 0.0208 E-score.

Consider AGGGGATC, for which the binding signal amounted to 0.426 ± 0.0173 E-score.

AGAATACT: the binding signal came out at 0.208 ± 0.057 E-score.

Take CTATCAGA: the binding signal worked out at 0.271 ± 0.0216 E-score.

In the case of TGATATCA, the binding signal came out at 0.48 ± 0.0111 E-score.

Regarding AGGTATAT, the binding signal is 0.357 ± 0.03 E-score.

As for TATATATA, the binding signal is 0.344 ± 0.0349 E-score.

On to CGTATTAG, for which the binding signal stood at 0.174 ± 0.0547 E-score.

On to GCCTAATA, for which the binding signal came to 0.167 ± 0.0373 E-score.

For the sequence GATAGATA, the binding signal worked out at 0.364 ± 0.0331 E-score.

For the sequence CAACACCA, the binding signal was 0.282 ± 0.0199 E-score.

As for ACGCGATA, the binding signal was 0.316 ± 0.0166 E-score.

Regarding ACCTATCT, the binding signal turned out to be 0.195 ± 0.01 E-score.

Turning to TACTGCTA, the binding signal amounted to 0.189 ± 0.0325 E-score.

With ATCTATTC, the binding signal came out at 0.24 ± 0.00333 E-score.

As for AATACCGC, the binding signal turned out to be 0.386 ± 0.0176 E-score.

As for GGTGTTGA, the binding signal worked out at 0.258 ± 0.0174 E-score.

For the sequence CGTATCTA, the binding signal came to 0.349 ± 0.0276 E-score.

ATGAGACG: the binding signal was 0.251 ± 0.0275 E-score.

AGGGGATA: the binding signal was 0.425 ± 0.000834 E-score.

As for TATCCAGA, the binding signal was found to be 0.3343 ± 0.00221 E-score.

In the case of CCTATCGC, the binding signal amounted to 0.29 ± 0.0221 E-score.

As to TACATGTA, the binding signal amounted to 0.176 ± 0.041 E-score.

As for CTATATAG, the binding signal amounted to 0.182 ± 0.0165 E-score.

Take CTGAGATC: the binding signal amounted to 0.253 ± 0.0174 E-score.

As for CTGATAGC, the binding signal is 0.319 ± 0.0368 E-score.

As to AATGATAG, the binding signal came out at 0.309 ± 0.0717 E-score.

As to ATACCAAC, the binding signal was 0.367 ± 0.0126 E-score.

With ATCACACA, the binding signal turned out to be 0.266 ± 0.0227 E-score.

Regarding TATCTAAA, the binding signal was determined as 0.301 ± 0.0245 E-score.

As to ACGCATCT, the binding signal came to 0.169 ± 0.0233 E-score.

With TACTCGCA, the binding signal was 0.154 ± 0.0249 E-score.

On to GACACCGA, for which the binding signal turned out to be 0.383 ± 0.0167 E-score.

GATACGCA: the binding signal came to 0.4207 ± 0.00257 E-score.

Consider ATAGATAG, for which the binding signal amounted to 0.167 ± 0.0369 E-score.

Turning to ATAGCCAT, the binding signal was found to be 0.218 ± 0.0172 E-score.

As for AGGATCTC, the binding signal was 0.292 ± 0.0258 E-score.

Consider ATCAGACC, for which the binding signal amounted to 0.201 ± 0.00705 E-score.

On to ACCGGATC, for which the binding signal came out at 0.417 ± 0.0393 E-score.

Turning to ATCGCGAT, the binding signal was determined as 0.334 ± 0.0159 E-score.

With AATGATCC, the binding signal amounted to 0.424 ± 0.011 E-score.

For AGAAGTAT, the binding signal is 0.297 ± 0.117 E-score.

ATGATGCC: the binding signal is 0.157 ± 0.00805 E-score.

For ATACATCC, the binding signal stood at 0.365 ± 0.0231 E-score.

For ATCCGGTC, the binding signal stood at 0.318 ± 0.00861 E-score.

For CGCGATCA, the binding signal stood at 0.272 ± 0.00455 E-score.

On to GGTAGATA, for which the binding signal is 0.336 ± 0.0074 E-score.

With CGTATCCC, the binding signal is 0.389 ± 0.00815 E-score.

Regarding ATCAAGCG, the binding signal worked out at 0.228 ± 0.0527 E-score.

On to ATCATCAG, for which the binding signal amounted to 0.154 ± 0.0285 E-score.

CTATACCA: the binding signal is 0.245 ± 0.018 E-score.

In the case of ACTATCTC, the binding signal worked out at 0.209 ± 0.0851 E-score.

For CGAATACC, the binding signal was 0.233 ± 0.0485 E-score.

As for CGTGGATA, the binding signal was 0.362 ± 0.0371 E-score.

With ATAGGGAT, the binding signal was found to be 0.395 ± 0.00975 E-score.

As to AGATCTCC, the binding signal is 0.184 ± 0.0698 E-score.

As for TACAGGTA, the binding signal came out at 0.244 ± 0.0285 E-score.

Turning to TCAGATGA, the binding signal amounted to 0.3071 ± 0.00299 E-score.

CTCGATAC: the binding signal came to 0.41 ± 0.0184 E-score.

Regarding ATCTATCG, the binding signal came to 0.23 ± 0.0219 E-score.

Turning to CGAAGATA, the binding signal stood at 0.325 ± 0.0496 E-score.

As for GACAATCC, the binding signal stood at 0.18 ± 0.0145 E-score.

As to AATACCTA, the binding signal was 0.289 ± 0.0733 E-score.

As for ATCTACCG, the binding signal came to 0.23245 ± 0.00017 E-score.

As to CGATACCA, the binding signal worked out at 0.455 ± 0.0104 E-score.

Consider GTCAGATA, for which the binding signal is 0.273 ± 0.0192 E-score.

On to ATACGAGG, for which the binding signal was found to be 0.232 ± 0.0433 E-score.

As to AATGTGAT, the binding signal came to 0.178 ± 0.0316 E-score.

Turning to ACCAGATC, the binding signal is 0.349 ± 0.0234 E-score.

On to ATCATTCC, for which the binding signal worked out at 0.291 ± 0.0446 E-score.

AGGTATCG: the binding signal came out at 0.4779 ± 0.00118 E-score.

Regarding CCCTGATC, the binding signal turned out to be 0.33 ± 0.0305 E-score.

On to CTACGATC, for which the binding signal was found to be 0.233 ± 0.0113 E-score.

With ACTATCAC, the binding signal is 0.279 ± 0.062 E-score.

GATAGGAC: the binding signal amounted to 0.22 ± 0.0517 E-score.

As to ACCCTGAT, the binding signal amounted to 0.3 ± 0.0183 E-score.

As for CAATATCG, the binding signal worked out at 0.296 ± 0.0508 E-score.

Regarding CGGGATCC, the binding signal was determined as 0.393 ± 0.0513 E-score.

CGGTGTAA: the binding signal was 0.257 ± 0.00735 E-score.

Regarding TACACGGA, the binding signal was determined as 0.173 ± 0.0418 E-score.

On to ACGTATCA, for which the binding signal turned out to be 0.474 ± 0.0189 E-score.

Turning to GATATAGA, the binding signal amounted to 0.318 ± 0.034 E-score.

For the sequence CTGGAATC, the binding signal was determined as 0.158 ± 0.0574 E-score.

As for ATATCCGC, the binding signal was 0.43 ± 0.0222 E-score.

On to CATATACC, for which the binding signal came to 0.282 ± 0.0234 E-score.

Take CATATCGG: the binding signal was 0.401 ± 0.0215 E-score.

Take GTATCCCA: the binding signal was 0.388 ± 0.0324 E-score.

Regarding AGATCGCC, the binding signal is 0.288 ± 0.0356 E-score.

For ATCCGATA, the binding signal was 0.466 ± 0.00646 E-score.

With ACCGTCTC, the binding signal turned out to be 0.251 ± 0.0203 E-score.
